# Source: PubChem
# Most compounds without a hit are left out; they make up all but 19% or so of the library.
# HT1080NT lethal: kills 2HG-producing HT-1080-NT fibrosarcoma cells; HT-1080-NT fibrosarcoma viability, CellTiter-Glo ATP luminescence, 48 h; Potency, µM (titrated, usually from 46.1 µM), without a hit: top-dose activity, negative = less viability, most hits filed as cytotoxic; 1.6% of 360,000 active; AID 686970;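 also: NT is the 2HG producing partner of a matched IDH1 knockdown line; potency is read from the fitted curve at half-maximal effect; 0% = DMSO-treated cells and -100% = media-only wells without cells; nearly all actives have a fitted effect of over 55% in size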
#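 Luminescent CellTiter-Glo readout after 48 hours of compound exposure at 37 degrees C defined viability of HT-1080-NT cells. Activity was normalized to DMSO wells and cell-free media wells; concentration-response curves were fitted and assigned curve classes.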
# TDP1 cell CPT: growth inhibition of DT40 Tdp1-/-;hTDP1 cells with camptothecin (screen for TDP1 inhibitors); chicken DT40 Tdp1-/-;hTDP1 cells + 20 nM CPT, ATP luminescence, 48 h; Potency, µM (doses to about 46.2 µM), for the others: at the highest dose activity change, negative = growth inhibition, actives largely listed as inhibitors; 12% of 420,000 active; also: potency is read from the fitted curve at half-maximal effect; nearly all actives have a fitted effect of over 55% in size
#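 Chicken DT40 Tdp1-/- cells stably complemented with human TDP1 were seeded at 400 cells/well in medium containing 20 nM camptothecin, exposed to pin-transferred compounds, and grown at 37 °C for at least 48 hr. Viability was read as ATP luminescence.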
# DT40 TDP1 no CPT: qHTS for Inhibitors of human tyrosyl-DNA phosphodiesterase 1 (TDP1): qHTS in cells in absence of CPT. DT40 Tdp1-/- hTDP1 cells, no CPT, ATP luminescence, 48 h. AID 686978, 2013. 15% of 420,000 active. Potency, µM (top dose mostly 46.2 µM), for inactives: top-dose activity change, negative = growth inhibition, actives largely listed as inhibitors; also: potency is read from the fitted curve at half-maximal effect; nearly all actives have a fitted effect of over 55% in size
#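 Camptothecin absent (DMSO only). Human TDP1-complemented DT40 knockout cells, 400 cells/well, 37 °C for minimum 48 hr; ATP measured via CellTiter-Glo, 30 min dark incubation, luminescence.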
# IL1B secr inh: inhibitors of inflammasome signaling (IL-1 beta secretion); 4.7% of 360,000 active; activity change, % at 57.5 µM; THP-1 LPS/ATP IL-1B secretion, AlphaLISA, 16 h; active compounds read low; AID 743279; in the data active = activity change below about -50%; inconclusive = mostly about -30% to -49%
#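 Secreted IL-1B measured by AlphaLISA bead assay after 16 h compound exposure of THP-1 cells; compounds (final up to 57.5 uM) added 1 h before LPS (250 ng/mL) and ATP (1.25 mM) stimulation; lower signal means less secretion.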
# HT1080 IDH1KD tx: kills HT-1080 cells with IDH1 knockdown | HT-1080 IDH1 knockdown viability, ATP luminescence, 48 h | Potency, µM (top dose mostly 46.1 µM), without a hit: at the highest dose activity, negative = toxicity, most hits filed as cytotoxic | 2% of 360,000 active | AID 686971;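 also: potency is read from the fitted curve at half-maximal effect; 0% = DMSO wells and -100% = cell-free medium wells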
#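 Knockdown cells (IDH1KD HT-1080) received compounds 2 h after plating at 750 cells/well and were kept 48 h at 37 °C in 5% FBS RPMI. A CellTiter-Glo luminescence read gave % activity for curve fitting.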
# An asterisk follows results filed as active; i = inactive; ? = inconclusive; / = no result given; [ ] = dose if it differs, or a comment. Unless noted, calls follow the shape of the dose curve; as a rule, active = well fitted curve in the direction sought with a large enough effect; inconclusive = small, poorly fitted or top-dose-only effect, or another doubt; inactive = no such curve, though single readings can be large; an effect the other way counts as inactive or inconclusive. Unless noted, % is scaled to controls: 0 for no effect and ±100 for the full control effect.
SMILES,HT1080NT lethal,TDP1 cell CPT,DT40 TDP1 no CPT,IL1B secr inh,HT1080 IDH1KD tx
CN(C)c1ccc(-c2nc(-n3ccnc3)c3ccccc3n2)cc1,/,13µM*,18µM*,/,/
CCCCc1nn2c(=O)cc(COC(=O)c3cccc(NC(=O)c4cccc(C)c4)c3)nc2s1,/,9%,0%,/,/
Cc1cc2c(cc1S(=O)(=O)N(CCN(C)C)Cc1ccccc1)OCC(=O)N2,/,13µM*,?,/,/
COc1ccc(OC)c(N=c2oc3cc(O)ccc3cc2C(N)=O)c1,-13%,15µM*,?,-23,-10%
CCOC(=O)Cc1ccc(NC(=O)Nc2cc3c(cc2N2CCCCC2)n(C)c(=O)n3C)cc1,/,4.6µM*,2.6µM*,/,/
O=C(Nc1ccc(O)c(-c2nc3ccccc3s2)c1)c1cc(=O)c2ccccc2o1,3%,9.2µM*,8.2µM*,8,4%
Cc1ccc(S(=O)(=O)N2CCCCC2C)cc1[N+](=O)[O-] (centres undefined),-10%,12µM*,15µM*,-7,-11%
COc1ccc(Cl)c(-c2cc(C(=O)NCc3ccco3)[nH]n2)c1,13%,-23%,-23%,-30,2%
CC(C)CC1NC(=O)N(CC(=O)Nc2cccc(Br)c2)C1=O (centres undefined),-11%,-6%,10%,0,-4%
CCCCC/C=C\C/C=C\CCCCCCCC(N)=O,/,8%[4.12 µM],-5%[4.12 µM],/,/
[N-]=[N+]=N[C@@H](CCN1CC[C@H](NC(=O)OCc2ccccc2)CCC1=O)c1ccccc1,-4%,?,?,17,-6%
CC(=O)N1CCC2(CC1)CN(c1ccccc1)C2,/,?,-21%,/,/
CCSc1nc2c([nH]c3ccccc32)c(=O)n1-c1ccc(F)cc1,/,21µM*,?,/,/
O=C(c1cc(-c2cccnc2)nc2ccc(Cl)cc12)N1CCN(S(=O)(=O)c2cccs2)CC1,-6%,?,16µM*,i,-16%
Cc1ccc(OCc2nc(C#N)c(N3CCCCC3)o2)cc1,1%,7%,-3%,?,4%
COCC(=O)N1CCC2(CCCN(C(=O)Nc3cccc(F)c3)C2)CC1,/,1%,2%,/,/
COc1ccc(NC(=O)Cn2c(SCc3cccc(Cl)c3)nc3ccncc32)c(OC)c1OC,/,21µM*,?,/,/
CCn1c(-c2ccc(-c3ccccc3)cc2)c[nH]c1=S,-3%,?,?,0,-20%
COC(=O)C1=C(C(=O)OC)[C@]2([C@H]3C/C=C\CN[C@@H](Cc4ccccc4)C(=O)N3Cc3ccccc3)C=C[C@H]1O2,/,?,10µM*,/,/
CC(C)c1ccc(CC(=O)N2CCC2(C)C(=O)Nc2cccc(C#N)c2)cc1 (centres undefined),-11%,?,16µM*,-25,-29%
CCc1nc2ccc(C(=O)NCc3ccccc3OC)cn2c1N(C)C(=O)Cc1ccccc1,5%,?,?,7,0%
CCCCc1ncc(CN2CCC(n3nccc3NC(=O)c3ccccc3Cl)CC2)[nH]1,-1%,-22%,3%,-10,-7%
COc1ccc(N2CCN(C(=O)c3ccc(-c4nc5ccccc5s4)o3)CC2)cc1,-3%,16µM*,12µM*,44,-2%
COc1ccc2c(CNCC(C)c3ccccc3)c(C(=O)O)n(Cc3ccc(F)cc3Cl)c2c1 (centres undefined),/,-17%,-12%,/,/
COc1cccc(NC(=O)CSc2nc3c([nH]c4ccccc43)c(=O)n2-c2cc(C)cc(C)c2)c1,/,1%,12%,/,/
SMILES,HT1080NT lethal,TDP1 cell CPT,DT40 TDP1 no CPT,IL1B secr inh,HT1080 IDH1KD tx
Cc1nc2ccccc2c(=O)n1CCCO,-2%,-18%,-5%,-12,1%
CNc1oc(/C=C/c2cccc(OC)c2)nc1C#N,-1%,-24%,?,?,2%
COc1ccc(C(C(=O)NC(C)(C)C)N(Cc2ccc(C)cc2)C(=O)CCC(=O)Nc2cc(C)on2)cc1 (centres undefined),-18%,-39%,?,0,-22%
CN(C)C(CNC(=O)c1ccc2ccccc2n1)c1ccccc1 (centres undefined),-6%,?,18µM*,20,1%
Cc1ccc(SC[C@H](C)CN2CC[C@H](C)CCC2=O)cc1,-1%,13µM*,18µM*,22,7%
Cc1nc2ccc(NC(=O)c3sccc3C)cc2s1,7%,-15%,?,?,8%
Cc1cccc(OCC(=O)Nc2ccc3oc(=O)ccc3c2)c1,22%,11%,?,-19,?
CN(C)C(CNc1ncnc2sc3c(c12)CCCC3)c1ccco1 (centres undefined),-9%,?,23µM*,-11,-5%
NC(=O)c1cc[n+](CC(=O)c2ccc(NC(=O)c3ccccc3)cc2)cc1,-1%,?,?,-11,-3%
COc1ccc(OC)c(C(c2nnnn2CCc2ccccc2)N2CCN(c3ccccc3)CC2)c1 (centres undefined),1%,?,35µM*,-85*,3%
CCCCN1C2=NCCCN2c2ccccc21,9%,?,?,14,-9%
Cc1c(C(=O)N(C)C2CCOC2)sc2ncnc(NCc3ccc4c(c3)OCO4)c12 (centres undefined),/,-10%[9.04 µM],-27%,/,/
CCN(CC)C(=O)Cn1c(=O)n(Cc2ccc(C(=O)NCCCOC)cc2)c(=O)c2ccccc21,/,-1%,-4%,/,/
Cc1ccsc1CN(C)CC(=O)Nc1ccc([N+](=O)[O-])cc1Cl,-20%,-4%,?,-79*,-8%
CC(=O)Oc1cccc2c1C(=O)C1CC=CC(OC(C)=O)C1C2=O (centres undefined),-6%,?,23µM*,-23,-12%
Cc1cccc(NC(=O)C2CCN(S(=O)(=O)c3ccc4c(c3)OCCCO4)CC2)n1,-25%,?,21µM*,-12,?
COC1=CC(=O)OC(c2ccccc2)C1 (centres undefined),11%,-1%,4%,29,13%
CCn1c(C(=O)NCc2ccc(F)cc2)cc2oc3ccccc3c21,/,21µM*,?,/,/
